Values joined by “and” are separate entries in the source; they are usually repeats but may differ in a detail not shown here. Equal entries are not always repeated. Screen size: about 5,500 compounds; about 2,000 (36%) were called active. Another 18% or so got no clear call; they are omitted. The list shows a part of the results. A number with no mark means an inactive call. No stated cut-off is given here; in the data, active means normalized growth mostly below about 0.91 (no sharp cut-off); inconclusive means no clear call, values can overlap the other calls; inactive means mostly above about 0.92.
Test: chemical genetic growth profiling, strain panel (AID 1159580);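 further: tested at 20 µM; growth read once vehicle control cultures reached saturation at 30 °C; 1 = growth at the plate median or of vehicle wells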
Conditions: S. cerevisiae deletion strains, growth OD

`O=C1c2ccccc2C(=O)c2ccccc21` showed a normalized growth (locus YAL013W, strain DEP1, stronger effect = lower value) of 1, a normalized growth (locus YAL021C, strain ccr4, stronger effect = lower value) of 0.97 and a normalized growth (locus YAL026C, strain drs2, stronger effect = lower value) of 0.969. For the same compound, the normalized growth (locus YAL030W, strain snc1, stronger effect = lower value) was 0.995, the normalized growth (locus YBL061C, strain skt5, stronger effect = lower value) was 0.986 and the normalized growth (locus YBR009C, strain hhf1, stronger effect = lower value) was 0.96. For the same compound, the normalized growth (locus YBR021W, strain FUR4, stronger effect = lower value) was 1.15, the normalized growth (locus YBR023C, strain chs3, stronger effect = lower value) was 0.982 and the normalized growth (locus YBR171W, strain sec66, stronger effect = lower value) was 0.978. For the same compound, the normalized growth (locus YBR229C, strain ROT2, stronger effect = lower value) was 0.999, the normalized growth (locus YBR231C, strain swc5, stronger effect = lower value) was 0.963 and the normalized growth (locus YBR279W, strain paf1, stronger effect = lower value) was 0.975. It also gave a normalized growth (locus YCL011C, strain gbp2, stronger effect = lower value) of 0.989, a normalized growth (locus YCL016C, strain dcc1, stronger effect = lower value) of 0.957 and a normalized growth (locus YCL029C, strain bik1, stronger effect = lower value) of 0.994. For the same compound, the normalized growth (locus YCL069W, strain vba3, stronger effect = lower value) was 0.998, the normalized growth (locus YCR088W, strain abp1, stronger effect = lower value) was 1.01 and the normalized growth (locus YDL005C, strain med2, stronger effect = lower value) was 0.999. It also gave a normalized growth (locus YDL035C, strain GPR1, stronger effect = lower value) of 0.949, a normalized growth (locus YDL040C, strain nat1, stronger effect = lower value) of 0.988 and a normalized growth (locus YDL074C, strain BRE1, stronger effect = lower value) of 0.91. The normalized growth (locus YDL101C, strain DUN1, stronger effect = lower value) was 0.985, the normalized growth (locus YDL134C, strain PPH21, stronger effect = lower value) was 0.995 and the normalized growth (locus YDL185W, strain tfp1, stronger effect = lower value) was 0.981. It also gave a normalized growth (locus YDL192W, strain arf1, stronger effect = lower value) of 0.99, a normalized growth (locus YDR001C, strain nth1, stronger effect = lower value) of 0.993 and a normalized growth (locus YDR069C, strain doa4, stronger effect = lower value) of 0.984. For the same compound, the normalized growth (locus YDR101C, strain arx1, stronger effect = lower value) was 0.989, the normalized growth (locus YDR137W, strain rgp1, stronger effect = lower value) was 0.947 and the normalized growth (locus YDR150W, strain NUM1, stronger effect = lower value) was 0.969. The normalized growth (locus YDR159W, strain sac3, stronger effect = lower value) was 1.01, the normalized growth (locus YDR162C, strain NBP2, stronger effect = lower value) was 0.921 and the normalized growth (locus YDR195W, strain ref2) was 1.24 [resistant] (active). For the same compound, the normalized growth (locus YDR297W, strain sur2, stronger effect = lower value) was 0.993, the normalized growth (locus YDR318W, strain mcm21, stronger effect = lower value) was 0.975 and the normalized growth (locus YDR334W, strain swr1, stronger effect = lower value) was 0.974. The normalized growth (locus YDR335W, strain msn5, stronger effect = lower value) was 0.966, the normalized growth (locus YDR388W, stronger effect = lower value) was 1 and the normalized growth (locus YDR392W, strain spt3, stronger effect = lower value) was 0.842. The normalized growth (locus YDR502C, strain sam2, stronger effect = lower value) was 0.991, the normalized growth (locus YEL003W, strain gim4, stronger effect = lower value) was 0.981 and the normalized growth (locus YEL037C, strain rad23, stronger effect = lower value) was 0.982. For the same compound, the normalized growth (locus YEL061C, strain CIN8 (second series), stronger effect = lower value) was 0.991, the normalized growth (locus YEL061C, strain CIN8, stronger effect = lower value) was 1.01 and the normalized growth (locus YER015W, strain faa2, stronger effect = lower value) was 0.957. The normalized growth (locus YER016W, strain bim1, stronger effect = lower value) was 0.992, the normalized growth (locus YER110C, stronger effect = lower value) was 0.986 and the normalized growth (locus YER111C, strain swi4, stronger effect = lower value) was 1. The normalized growth (locus YER155C, strain BEM2 (second series), stronger effect = lower value) was 0.968, the normalized growth (locus YER155C, strain BEM2, stronger effect = lower value) was 1.02 and the normalized growth (locus YER167W, strain BCK2, stronger effect = lower value) was 0.976. The normalized growth (locus YFR010W, strain ubp6, stronger effect = lower value) was 0.982, the normalized growth (locus YGL078C, strain dbp3, stronger effect = lower value) was 0.978 and the normalized growth (locus YGL086W, strain mad1, stronger effect = lower value) was 0.967. For the same compound, the normalized growth (locus YGL167C, strain pmr1, stronger effect = lower value) was 0.963, the normalized growth (locus YGL173C, strain kem1, stronger effect = lower value) was 0.997 and the normalized growth (locus YGL227W, strain vid30, stronger effect = lower value) was 1. The normalized growth (locus YGL240W, strain doc1, stronger effect = lower value) was 1, the normalized growth (locus YGL248W, strain PDE1, stronger effect = lower value) was 1.01 and the normalized growth (locus YGL253W, strain hxk2, stronger effect = lower value) was 0.968. The normalized growth (locus YGR078C, strain PAC10, stronger effect = lower value) was 0.963, the normalized growth (locus YGR135W, strain pre9, stronger effect = lower value) was 0.994 and the normalized growth (locus YGR229C, strain SMI1, stronger effect = lower value) was 0.854. It also gave a normalized growth (locus YGR252W, strain gcn5, stronger effect = lower value) of 1.01, a normalized growth (locus YHR013C, strain ard1, stronger effect = lower value) of 0.974 and a normalized growth (locus YHR027C, strain rpn1, stronger effect = lower value) of 0.965. The normalized growth (locus YHR030C, strain SLT2, stronger effect = lower value) was 1.01 and 1.02, the normalized growth (locus YHR079C, strain IRE1 (second series), stronger effect = lower value) was 0.994 and the normalized growth (locus YHR079C, strain IRE1, stronger effect = lower value) was 1.04. For the same compound, the normalized growth (locus YHR094C, strain hxt1, stronger effect = lower value) was 0.98, the normalized growth (locus YHR129C, strain ARP1, stronger effect = lower value) was 1 and the normalized growth (locus YHR142W, strain chs7, stronger effect = lower value) was 0.93. It also gave a normalized growth (locus YHR200W, strain rpn10, stronger effect = lower value) of 0.988, a normalized growth (locus YIL066C, strain RNR3, stronger effect = lower value) of 0.95 and a normalized growth (locus YIL073C, strain SPO22, stronger effect = lower value) of 0.832. It also gave a normalized growth (locus YIL125W, strain kgd1, stronger effect = lower value) of 0.989, a normalized growth (locus YIR030C, strain dcg1, stronger effect = lower value) of 0.998 and a normalized growth (locus YJL092W, strain hpr5, stronger effect = lower value) of 0.992. For the same compound, the normalized growth (locus YJL095W, strain BCK1 (second series), stronger effect = lower value) was 1, the normalized growth (locus YJL095W, strain BCK1, stronger effect = lower value) was 0.994 and 1.03 and the normalized growth (locus YJL115W, strain asf1, stronger effect = lower value) was 0.998. It also gave a normalized growth (locus YJL129C, strain trk1, stronger effect = lower value) of 1.07, a normalized growth (locus YJL134W, strain LCB3, stronger effect = lower value) of 0.988 and a normalized growth (locus YJL154C, strain vps35, stronger effect = lower value) of 1. The normalized growth (locus YJL164C, strain tpk1, stronger effect = lower value) was 0.975, the normalized growth (locus YJL166W, strain qcr8, stronger effect = lower value) was 1 and the normalized growth (locus YJL168C, strain set2, stronger effect = lower value) was 1. For the same compound, the normalized growth (locus YJL187C, strain SWE1 (second series), stronger effect = lower value) was 0.982, the normalized growth (locus YJL187C, strain SWE1, stronger effect = lower value) was 0.989 and the normalized growth (locus YJR043C, strain POL32, stronger effect = lower value) was 0.958. It also gave a normalized growth (locus YJR066W, strain TOR1, stronger effect = lower value) of 0.982.

Source: PubChem BioAssay AID1159580 (chemical genetic matrix, 2015)
